Source: PubChem BioAssay
Hits are enriched below; roughly 2.3% of the tested compounds scored in any of these assays.
LGR2 antag: inhibitors of bursicon-induced LGR2 CRE-luciferase signal, primary screen, cell-based, HEK293, CRE-luciferase reporter, bursicon stimulation. Drosophila bursicon receptor LGR2 (rickets). 380,000 compounds, 0.35% hits. inhibition, % at 9.99 µM. bursicon-stimulated, 4 h;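 active = drop in luminescence signal, shown as inhibition above about 50% in the replicate tests, limit read from the data, passing the limit was not always enough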;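 note: agonist challenge used bursicon conditioned medium at about half maximal strength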
CF NFkB inh: inhibitors of PAF-induced NF-kB signaling, primary screen, cell-based, GFP fluorescence, uHTS; KKLEB NF-kB-GFP reporter, GFP fluorescence overnight; inhibition, % at 5 µM; 360,000 compounds, 0.86% hits; AID 588850, 2011;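 active = at least 50% inhibition at 5 µM, scaled per plate between neutral and stimulator controls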;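 note: PAF is a Pseudomonas aeruginosa culture filtrate used as stimulus; plate controls were PAF-stimulated DMSO wells for no effect and unstimulated DMSO wells for full effect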
KKLEB cytotox: cytotoxicity in KKLEB CF airway cells, primary screen, cytotoxicity control for CF NF-kB inhibitor project, cell-based, uHTS, fluorescence assay plates | KKLEB CF airway cells viability, ATPlite luminescence, overnight; active compounds read low; cells stimulated with P. aeruginosa culture filtrate | AID 602141, 2011 | activity change (cytotoxicity), % at 5 µM | 360,000 compounds, 0.36% hits;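 active = corrected activity change at or below -50% at 5 µM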
HIF-2a block: HIF-2a reporter inhibitors, primary screen, luminescence, 786-0 RCC cells; inhibition, % at 18.8 µM; 360,000 compounds, 0.72% hits; 786-0 RCC cells HIF-2a reporter, luciferase luminescence, overnight; AID 624352, 2012;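 active = inhibition of the luminescence signal of 40% or more relative to plate controls, in a single-dose primary screen at 18.75 µM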
hiPSC survival: enhancers of single-cell hiPSC survival, primary screen, ATPlite luminescence | 360,000 compounds, 0.044% hits | survival enhancement, % at 20 µM | 100% = ROCK inhibitor wells, 0% = DMSO | AID 602274, 2012; in the data active = survival enhancement above about 18%;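 note: cells exposed to compounds for 16 hours before the ATP read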
TWEAK-Fn14 inh: inhibitors of TWEAK-Fn14 signaling, primary screen, luciferase reporter cells, uHTS | TWEAK-stimulated Fn14 reporter cells, luciferase luminescence, 8 h | inhibition, % at 10 µM | 360,000 compounds, 2% hits | AID 1159606, 2016; in the data active = inhibition above about 50%
* hit, by the source's call.

`O=C(OCCN1C(=O)c2cccc3c(N4CCOCC4)ccc(c23)C1=O)c1ccccc1Cl` gave LGR2 antag 76*, CF NFkB inh 10, KKLEB cytotox -5, HIF-2a block 3, hiPSC survival 1 and TWEAK-Fn14 inh 104*.
For O=C(OCc1nc2scc(-c3ccccc3)c2c(=O)[nH]1)c1cc([N+](=O)[O-])ccc1Cl the results were LGR2 antag 11, CF NFkB inh -6, KKLEB cytotox 8, HIF-2a block 2, hiPSC survival -2 and TWEAK-Fn14 inh 63*.
`COCC(=O)N1CC2(C1)CN(C(=O)Cc1ccccc1)[C@@H](CO)c1c2c2ccc(OC)cc2n1C` gave LGR2 antag 4.
For COc1ccc2c3c([nH]c2c1)[C@H](CO)N(Cc1cccc(F)c1)CC31CCN(C(C)=O)CC1 the results were LGR2 antag -26.
Screening CCC(=O)Nc1ccc(SC#N)cc1C returned LGR2 antag -4, CF NFkB inh -11, KKLEB cytotox -1, HIF-2a block 25, hiPSC survival -3 and TWEAK-Fn14 inh 6.
Screening O=C(NCCc1ccncc1)[C@H]1[C@H](CO)[C@H]2Cn3c(ccc(C4=CCCCC4)c3=O)[C@@H]1N2CC1CC1 returned LGR2 antag -6.
Screening CC(NC(=O)COC(=O)/C(=C/c1cccs1)c1cccs1)c1ccccc1 (configuration not stated) returned LGR2 antag 10, CF NFkB inh 17, KKLEB cytotox 8, HIF-2a block 22, hiPSC survival 1 and TWEAK-Fn14 inh 50*.
For CCOC(=O)c1cc(NC(=O)Nc2cc(C)ccn2)c(C)nc1C the results were LGR2 antag 11, CF NFkB inh -14, KKLEB cytotox -10, HIF-2a block -44, hiPSC survival 0 and TWEAK-Fn14 inh 12.
Screening C[C@@H]1CN([C@@H](C)CO)C(=O)Cc2cc(NC(=O)Cc3cn(C)c4ccccc34)ccc2O[C@H]1CN(C)CC1CCCCC1 returned LGR2 antag 13.
`N#Cc1c(NC(=O)c2ccc([N+](=O)[O-])o2)sc2c1CCC2` gave LGR2 antag -33, CF NFkB inh 4, KKLEB cytotox -23, HIF-2a block -269, hiPSC survival 0 and TWEAK-Fn14 inh 38.
COc1ccc(OC)c(-c2nnc3n2N=C(c2ccc(OC)c(OC)c2)CS3)c1 was read as LGR2 antag -23, CF NFkB inh 45, KKLEB cytotox -12, HIF-2a block 24, hiPSC survival -4 and TWEAK-Fn14 inh -19.
O=C(O)C[C@H]1C=C[C@@H](NC(=O)CCN2CCCCC2)[C@H](CO)O1 was read as LGR2 antag 14.
Screening Brc1ccc2ncnc(Nc3cccc4ccccc34)c2c1 returned LGR2 antag 18, CF NFkB inh 48, KKLEB cytotox -22, HIF-2a block 24, hiPSC survival 2 and TWEAK-Fn14 inh 61*.
Screening COc1ccc(C(CC(=O)c2ccc(C)cc2)Sc2ccccc2N)cc1 (configuration not stated) returned LGR2 antag 32, CF NFkB inh 3, KKLEB cytotox -16, HIF-2a block -150, hiPSC survival 2 and TWEAK-Fn14 inh 70*.
`Cc1ccccc1-n1c(C)cc(/C=C2/C(=N)N3C(c4ccccc4)=CSC3=NC2=O)c1C` gave LGR2 antag -12, CF NFkB inh 14, KKLEB cytotox 0, HIF-2a block -30, hiPSC survival 1 and TWEAK-Fn14 inh 55*.
Screening Cc1ccc(S(=O)(=O)N(C)C[C@@H]2Oc3ccc(NC(=O)Nc4c(C)noc4C)cc3C(=O)N([C@H](C)CO)C[C@@H]2C)cc1 returned LGR2 antag -4.
For CCC(=O)Nc1cc2nn(-c3ccc(C)cc3)nc2cc1C the results were LGR2 antag 40, CF NFkB inh -6, KKLEB cytotox -32, HIF-2a block -40, hiPSC survival -2 and TWEAK-Fn14 inh 93*.
N#C/C(=N\Nc1ccccc1)C(N)=S was read as LGR2 antag 26, CF NFkB inh 18, KKLEB cytotox -5, HIF-2a block -7, hiPSC survival 0 and TWEAK-Fn14 inh 30.
CCNC(=O)C1(C)CCN(C(=O)c2ccc(F)cc2Cl)C1 (configuration not stated) was read as LGR2 antag 2, CF NFkB inh 15, KKLEB cytotox 0, HIF-2a block 8, hiPSC survival 0 and TWEAK-Fn14 inh 89*.
CCOc1ccc(C(=O)SC2=NCCS2)cc1 was read as CF NFkB inh 9, KKLEB cytotox 7, HIF-2a block -5, hiPSC survival 0 and TWEAK-Fn14 inh 63*.
`CCCN(C)C[C@H]1OCCCC[C@@H](C)Oc2ccc(NC(=O)Nc3ccc(F)cc3)cc2C(=O)N([C@H](C)CO)C[C@@H]1C` gave LGR2 antag -12.
Screening CC[N+]1(C)CCC(O)(c2ccc(OC)cc2)C(C(=O)c2ccc(OC)cc2)C1 (configuration not stated) returned LGR2 antag -4, CF NFkB inh 50*, KKLEB cytotox -20, HIF-2a block 14, hiPSC survival 0 and TWEAK-Fn14 inh 11.
`COc1cc(SC)ccc1C(=O)Nc1ccccn1` gave LGR2 antag 5, CF NFkB inh -4, KKLEB cytotox -40, HIF-2a block -169, hiPSC survival -1 and TWEAK-Fn14 inh 56*.
For N#CCCn1cc(/C=N/O)c(-c2ccccc2)n1 the results were LGR2 antag 1, CF NFkB inh -6, KKLEB cytotox -4, HIF-2a block 19, hiPSC survival 5 and TWEAK-Fn14 inh -7.
Screening CO[C@@H]1CN(C)C(=O)c2ccc(NC(C)=O)cc2OC[C@@H](C)N(Cc2cncnc2)C[C@@H]1C returned LGR2 antag 3.
Screening C/C=C/c1ccc([C@@H]2[C@@H](CO)N(S(C)(=O)=O)C23CN(C(=O)CC)C3)cc1 returned LGR2 antag -3.
COc1cc(C(=O)Nc2cc(-c3cn4cccnc4n3)ccc2C)cc(OC)c1OC was read as LGR2 antag 8, CF NFkB inh -24, KKLEB cytotox 6, HIF-2a block -4, hiPSC survival 0 and TWEAK-Fn14 inh 92*.
`COc1ccc(Br)cc1C1NC(=O)NC(C)=C1C(=O)N(C)C` (configuration not stated) gave CF NFkB inh 1, KKLEB cytotox -53*, HIF-2a block 10, hiPSC survival 9 and TWEAK-Fn14 inh 8.
For S=c1[nH]nc(-c2cc(-c3ccccc3)n[nH]2)n1/N=C/c1ccccc1 the results were LGR2 antag -3, CF NFkB inh -25, KKLEB cytotox 24, HIF-2a block -13, hiPSC survival 0 and TWEAK-Fn14 inh 4.
